# MsrA act – bovine MsrA enzyme activators, primary screen, biochemical, absorbance, HTS. purified bovine MsrA, absorbance read-out. activation, % at 10.6 µM. actives 0.3% (n = 360,000). AID 602163, 2012; in the data active = activation above about 7.5%;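 also: 0% = vehicle and 100% = reference activator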
# SMARCA2 act – SMARCA2 (BRM) function activators, primary screen, cell-based, luminescence, high throughput; MG213 cells, MMTV-luciferase reporter, dexamethasone, overnight; activation, % at 9.1 µM; actives 1% (n = 370,000); in the data active = activation above about 7.8%;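 also: 0% = vehicle wells and 100% = reference activator wells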
# MsrA inh – bovine MsrA enzyme inhibitors, primary screen, biochemical, absorbance, HTS; Methionine sulfoxide reductase A (Bos taurus); purified bovine MsrA, absorbance read-out; inhibition, % at 15.5 µM; actives 0.75% (n = 360,000); AID 651718, 2012; in the data active = inhibition above about 4.5%;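 also: 0% = vehicle wells with enzyme and 100% = reference inhibitor wells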
# KLK7 zymogen act – proKLK7 zymogen activators, primary screen, biochemical, fluorescence intensity; Kallikrein-7 (Homo sapiens), P49862; purified proKLK7, EDANS-DABCYL substrate fluorescence; 100% is mature enzyme control, 0% vehicle; activation, % at 7 µM; actives 0.9% (n = 370,000); AID 652039, 2013;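 active = activation above the mean of all tested compounds plus 3 SD, computed per campaign excluding outliers beyond control limits, cut at about 13% in these data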
# Target sequence (P49862 whole entry, looked up): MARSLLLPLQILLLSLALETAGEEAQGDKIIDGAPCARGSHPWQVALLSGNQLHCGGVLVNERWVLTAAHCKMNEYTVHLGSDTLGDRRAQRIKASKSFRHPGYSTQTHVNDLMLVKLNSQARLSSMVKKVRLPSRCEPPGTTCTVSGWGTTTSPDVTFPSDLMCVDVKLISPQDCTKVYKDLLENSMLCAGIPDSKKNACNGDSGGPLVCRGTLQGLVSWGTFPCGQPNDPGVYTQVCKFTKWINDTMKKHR
# Starred values were filed as active, the others as inactive; · = not tested or not shown. An excerpt weighted towards active compounds, which were near 2.8% of everything screened.
SMILES,MsrA act,SMARCA2 act,MsrA inh,KLK7 zymogen act
O=C(Nc1ccc(S(=O)(=O)Nc2cnc3ccccc3n2)cc1)c1cccc(OC(F)F)c1,-3.3,-3.1,1.9,0.2
Cn1nccc1-c1ccc(C(=O)NCc2ccc(Cl)cc2)c2occc12,-2.0,·,·,·
C[C@@H]1CN([C@@H](C)CO)C(=O)CCCn2nncc2CO[C@@H]1CN(C)C(=O)Nc1ccccc1C(F)(F)F,-12.2,-4.5,-0.6,-0.2
COc1cc(C=C2CCCC(=Cc3ccc(OCC4CO4)c(OC)c3)C2=O)ccc1OCC1CO1 (configuration not stated),-2.8,4.1,0.9,-1.1
Cc1csc(-c2nc3ccccc3n2C(C)c2nc3ccccc3[nH]2)c1 (configuration not stated),·,-4.5,-0.6,0.7
Cc1cc(C)cc([C@H]2C[C@]34CN(C(=O)OC(C)(C)C)S(=O)(=O)[C@H]3C[C@H]2O4)c1,·,1.2,0.0,-0.4
Cc1cc(=O)oc2c(CN(CC(C)C)CC(C)C)c(O)ccc12,·,-1.8,1.6,34.8*
CCCCN(C(=O)c1cc(-c2ccncc2)nc2ccccc12)c1c(N)n(CC(C)C)c(=O)[nH]c1=O,-8.9,7.9*,0.0,2.0
CC[n+]1c(/C=C/N(C)c2ccccc2)oc2ccccc21,-9.4,-3.4,4.7*,0.6
O=C(c1ccccc1)N(c1ccccc1)c1nccc2ccccc12,0.0,1.1,-0.5,0.0
O=[N+]([O-])c1cccc(SSc2cccc([N+](=O)[O-])c2)c1,17.3*,0.0,1.2,0.2
CCc1ccc2oc(=O)cc(CN3CCN(Cc4ccccc4)CC3)c2c1,-1.5,0.5,0.6,0.6
Cc1nc2ccc(NC(=O)c3ccc(Cl)s3)cc2s1,-3.6,4.6,0.0,13.2*
O=C(CCCc1nc2ccccc2s1)NC(c1ccccc1)c1ccccc1,-2.1,7.9*,-0.1,0.0
COc1ccccc1Cc1c(-c2cccc(Br)c2)nc2ccc(Br)cn12,-11.9,7.9*,-0.5,-0.3
O=S1(=O)N[C@H](Cc2ccccc2)COc2cc(N3CCOCC3)ccc21,·,-2.0,0.6,0.1
COC(=O)c1cc2c(c3c4ccccc4n(S(=O)(=O)c4ccc(C)cc4)c13)C(=O)N(C)C2,·,7.9*,0.3,-0.2
Nc1[nH]c(N=NC(=O)c2ccccc2O)c2ccccc12,-10.3,1.1,4.6*,0.3
COc1ccc(/C=N/Nc2nc(-c3ccc(Cl)cc3)cc(C(F)(F)F)n2)c(OC)c1,-1.7,-2.1,4.6*,-0.1
CC(=C1C(=O)c2ccccc2C1=O)N1CCc2ccccc2C1,-3.8,7.9*,0.0,0.0
C=CCN1N=C(/C=C/c2ccc(C)cc2)CCC1=O,-9.3,2.5,4.6*,0.1
O=C(c1cc(COc2c(F)cccc2F)on1)N1CCCCCC1,-4.5,7.9*,-0.3,0.4
CC(=O)OC(C=C(C)C)C/C(C)=C/COc1c2ccoc2cc2oc(=O)ccc12 (configuration not stated),-8.4,-4.2,12.5*,1.4
COc1cccc(/C(O)=C2/C(=O)C(=O)N(c3cc(C)on3)C2c2cccs2)c1 (configuration not stated),-3.2,0.2,5.0*,-0.1
COC(=O)[C@@H](NC(=O)c1ccccc1OC1CCN(S(C)(=O)=O)CC1)C(C)C,-8.6,-0.8,1.6,0.4
SMILES,MsrA act,SMARCA2 act,MsrA inh,KLK7 zymogen act
Cc1cccc(NC(=O)c2cnc3sccn3c2=O)n1,-6.7,6.1,1.9,0.3
CN(C)c1ccc(C=c2c3cc([N+](=O)[O-])ccc3n3c2cc(-c2ccccc2)[n+]3C)cc1,-4.2,-8.8,4.3,-0.7
O=C(NCCc1ccccc1)Nc1ccc2c(c1)OCO2,-3.4,7.8*,-1.6,1.0
CC(C)(C)N1Cc2nnn(Cc3ccccc3)c2-c2ccccc2S1(=O)=O,·,-3.5,·,0.1
COc1ccc(-c2cnc3c(NC(C)=O)cc(-c4cccc(C(=O)NCCN(C)C)c4)cn23)cc1OC,-5.7,4.1,0.1,-1.3
O=C(Nc1ccc(S(=O)(=O)N2CCOCC2)cc1)C1CC1,-1.1,1.6,-1.5,-1.1
Cc1ccc(-n2nc3ccc(N)cc3n2)cc1,-2.5,-4.2,0.5,35.2*
COc1ccc(C(=O)C(=O)N2CCN(S(=O)(=O)c3cccc4c(N(C)C)cccc34)CC2)cc1OC,·,-2.7,1.8,-2.7
NC(=S)N=Nc1c(O)n(CCCl)c2ccc(Cl)cc12,-3.5,0.6,1.9,-0.7
CCNC(=O)C1(C)CCN(C(=O)c2ccccc2F)C1 (configuration not stated),-2.4,0.8,0.6,-0.4
O=C(Nc1ccc(C(=O)O)cc1)/C(=C\C=C\c1ccccc1)NC(=O)c1ccccc1Cl,-6.9,2.4,5.8*,0.0
Cc1cccc(C)c1NC(=O)C1=C(O)c2ccccc2N(C)S1(=O)=O,-0.6,1.3,0.0,-0.1
CSc1nc2ncc3c(n2n1)CC1c2ccccc2CCN1C3=O (configuration not stated),1.5,1.1,0.2,2.3
COc1ccc(NC(=O)c2ccc(F)cc2)cc1S(=O)(=O)Nc1cc(C)ccc1Br,-3.4,-4.4,-1.6,0.8
Cc1ccccc1Cn1ccc(NC(=O)c2onc(C)c2Cl)n1,-1.4,7.8*,-0.2,0.6
Cc1cccc(C)c1-n1nnnc1C1(C)CCC(=O)N1CCCN1CCOCC1 (configuration not stated),-4.4,-0.8,-1.8,-0.2
CC(C)(C)n1nnnc1CN(Cc1ccco1)Cc1cc2cc3c(cc2[nH]c1=O)OCO3,-12.4,3.4,2.2,28.2*
CNc1cc(-c2ccc(OC)c(OC)c2)ncn1,-9.0,5.5,-0.3,0.6
Cc1ccccc1Cn1ccc(NC(=O)c2nc3ncccn3n2)n1,-5.0,2.7,-1.1,-0.8
CN(CC(=O)Nc1ccc(F)cc1)C(=O)C1CCN(C(=O)Nc2ccccc2)CC1,-3.1,-2.6,1.5,-0.5
COc1cc(/C=N/Nc2nnc3c(n2)[nH]c2ccccc23)ccc1O,-2.6,-0.8,4.6*,-0.9
Cc1ccc(COn2c(-c3ccc(Cl)cc3)nc3ccc([N+](=O)[O-])cc32)cc1,-4.8,8.2*,0.2,0.0
CCOC1=C2[C@@H](CN(S(=O)(=O)c3ccc(C)cc3)[C@H]2c2ccccc2F)[C@H]2C(=O)N(c3ccccc3)C(=O)[C@H]2C1,-2.1,-4.4,-0.4,-0.6
CCOC(=O)c1sc(=S)[nH]c1C,8.4*,0.0,3.6,0.0
COc1ccc(NC(=O)Nc2ccc3c(c2)C(=O)N([C@H](C)CO)C[C@H](C)[C@H](CN(C)C)OCCCC[C@@H](C)O3)cc1,·,-3.3,-0.3,0.9
COC(=O)/C=C1/S/C(=N/N=C/c2ccco2)NC1=O,-6.1,-3.0,4.6*,-1.7
O=[N+]([O-])c1ccc(/C=N/n2cnc3ccccc32)s1,17.6*,-3.7,1.8,-0.1
CNc1ccc2ncc(-c3ccc(OC)c(OC)c3)n2n1,-3.9,-1.7,1.6,45.0*
CN(CC(=O)Nc1ccccc1C(=O)NC1CC1)Cc1ccc(Cl)cc1,-1.2,7.9*,-0.3,-0.3
C=CCn1cccc(C(=O)Nc2cc(OC)ccc2OC)c1=O,-4.5,-0.8,4.7*,-0.4

# High-throughput results (PubChem BioAssay)
